Laboratory results from PubChem BioAssay AID1159580 (chemical genetic matrix, 2015).
Where “and” joins values, the source holds several entries; their conditions need not be identical. Equal entries are not always repeated. In all, about 5,500 compounds went through this assay and about 2,000 (36%) were called active. Inconclusive results (about 18%) are left out. Rule as the data show it: active = normalized growth mostly below about 0.91 (no sharp cut-off); inconclusive = no clear call, values can overlap the other calls; inactive = mostly above about 0.92. The list shows a part of the results.

Test: chemical genetic growth profiling, strain panel (AID 1159580);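 also: tested at 20 µM; growth read once vehicle control cultures reached saturation at 30 °C; 1 = growth at the plate median or of vehicle wells; lower values mean less growth of the strain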
Details: S. cerevisiae deletion strains, growth OD

Measured: normalized growth

CC(=O)O[C@H]1C[C@@H](OC(C)=O)C(C)(C)C2CC(=O)[C@]3(C)C(CC[C@@]4(C)[C@H](c5ccoc5)OC(=O)[C@H]5O[C@]543)[C@]21C (some centres not stated)
inactive: locus YAL021C, strain ccr4, hits give low values 0.973 | locus YAL026C, strain drs2, hits give low values 0.982 | locus YAL030W, strain snc1, hits give low values 0.989 | locus YBL061C, strain skt5, hits give low values 0.993 | locus YBR009C, strain hhf1, hits give low values 0.99 | locus YBR021W, strain FUR4, hits give low values 0.984 | locus YBR023C, strain chs3, hits give low values 1.01 | locus YBR171W, strain sec66, hits give low values 0.999 | locus YBR229C, strain ROT2, hits give low values 0.999 | locus YBR231C, strain swc5, hits give low values 1.01 | locus YBR279W, strain paf1, hits give low values 0.969 | locus YCL011C, strain gbp2, hits give low values 0.998 | locus YCL016C, strain dcc1, hits give low values 0.997 | locus YCL029C, strain bik1, hits give low values 1.01 | locus YCL061C, strain MRC1, hits give low values 0.99 | locus YCL069W, strain vba3, hits give low values 0.99 | locus YCR088W, strain abp1, hits give low values 0.988 | locus YDL005C, strain med2, hits give low values 0.985 | locus YDL035C, strain GPR1, hits give low values 0.982 | locus YDL040C, strain nat1, hits give low values 0.999 | locus YDL074C, strain BRE1, hits give low values 0.981 | locus YDL101C, strain DUN1, hits give low values 1.02 | locus YDL185W, strain tfp1, hits give low values 0.998 | locus YDL192W, strain arf1, hits give low values 1 | locus YDR001C, strain nth1, hits give low values 0.976 | locus YDR069C, strain doa4, hits give low values 0.989 | locus YDR101C, strain arx1, hits give low values 0.997 | locus YDR137W, strain rgp1, hits give low values 0.974 | locus YDR159W, strain sac3, hits give low values 0.973 | locus YDR162C, strain NBP2, hits give low values 1 | locus YDR195W, strain ref2 0.94 | locus YDR297W, strain sur2, hits give low values 0.988 | locus YDR318W, strain mcm21, hits give low values 1.01 | locus YDR334W, strain swr1, hits give low values 0.983 | locus YDR335W, strain msn5, hits give low values 0.98 | locus YDR388W, hits give low values 1.01 | locus YDR392W, strain spt3, hits give low values 0.997 | locus YDR502C, strain sam2, hits give low values 1.03 | locus YEL003W, strain gim4, hits give low values 0.991 | locus YEL037C, strain rad23, hits give low values 0.988 | locus YEL061C, strain CIN8 (second series), hits give low values 0.994 | locus YER015W, strain faa2, hits give low values 0.994 | locus YER016W, strain bim1, hits give low values 0.991 | locus YER110C, hits give low values 1.02 | locus YER111C, strain swi4, hits give low values 1 | locus YER155C, strain BEM2 (second series), hits give low values 0.992 | locus YER155C, strain BEM2, hits give low values 1.01 | locus YER167W, strain BCK2, hits give low values 0.997 | locus YFR010W, strain ubp6, hits give low values 0.981 | locus YGL078C, strain dbp3, hits give low values 1.03 | locus YGL086W, strain mad1, hits give low values 1.01 | locus YGL167C, strain pmr1, hits give low values 0.997 | locus YGL173C, strain kem1, hits give low values 0.99 | locus YGL227W, strain vid30, hits give low values 0.993 | locus YGL240W, strain doc1, hits give low values 1.01 | locus YGL248W, strain PDE1, hits give low values 1 | locus YGL253W, strain hxk2, hits give low values 0.988 | locus YGR078C, strain PAC10, hits give low values 1.02 | locus YGR135W, strain pre9, hits give low values 1.06 | locus YGR252W, strain gcn5, hits give low values 0.994 | locus YHR013C, strain ard1, hits give low values 0.998 | locus YHR027C, strain rpn1, hits give low values 0.994 | locus YHR030C, strain SLT2, hits give low values 0.969 | locus YHR079C, strain IRE1 (second series), hits give low values 1.02 | locus YHR079C, strain IRE1, hits give low values 0.966 | locus YHR094C, strain hxt1, hits give low values 1.02 | locus YHR129C, strain ARP1, hits give low values 1.01 | locus YHR142W, strain chs7, hits give low values 1.01 | locus YHR200W, strain rpn10, hits give low values 1.02 | locus YIL066C, strain RNR3, hits give low values 0.998 | locus YIL073C, strain SPO22, hits give low values 1.32 | locus YIL125W, strain kgd1, hits give low values 1.01 | locus YIR030C, strain dcg1, hits give low values 1.01 | locus YJL092W, strain hpr5, hits give low values 0.994 | locus YJL095W, strain BCK1 (second series), hits give low values 0.996 | locus YJL095W, strain BCK1, hits give low values 1.04 and 0.973 | locus YJL115W, strain asf1, hits give low values 0.973 | locus YJL129C, strain trk1, hits give low values 0.991 | locus YJL134W, strain LCB3, hits give low values 1 | locus YJL154C, strain vps35, hits give low values 0.986 | locus YJL164C, strain tpk1, hits give low values 0.994 | locus YJL166W, strain qcr8, hits give low values 0.993 | locus YJL168C, strain set2, hits give low values 1.01 | locus YJL187C, strain SWE1 (second series), hits give low values 1.02 | locus YJL187C, strain SWE1, hits give low values 0.988 | locus YJR043C, strain POL32, hits give low values 0.958 | locus YJR066W, strain TOR1, hits give low values 0.915
